ChEMBL document CHEMBL1201862, “PubChem BioAssay data set” (2004)
Out of some 58,000 sequences screened, about 4,000 (6.9%) were called active. No stated cut-off is given here; in the data, active = GI50 up to about 1.1 µM and inactive = higher. These entries were drawn from the full list. Potency and affinity values are given separately.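 Growth conditions: 96-well plates. Treatment: test compound, 48 hours, 5 concentrations. Analysis: linear interpolation between bracketing concentrations; unreached endpoints set to highest concentration. GI50: concentration for 50% inhibition of growth.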

The substances below were run on SF-295 (assay: NCI tumour cell line growth inhibition, 48 h).

Substance | GI50
mu-(1,7-nanodiamine-N,N')bis-(cis-aminedichloroplatimum (II)), CHEMBL2146215 | 14.3 µM
[Bis(aminomethyl)tetramethylenesilane]dichloropaltinum(II), CHEMBL2146205 | 27.7 µM
[Bis(aminomethyl)pentamethylenesilane]tetrachloropaltinum(IV), CHEMBL2146204 | 3.3 µM
[Bis(aminomethyl)dimethylsilane]tetrachloroplatinum(IV), CHEMBL2146190 | 4.39 µM
[Bis(aminomethyl)pentamethylenesilane]dichloropaltinum(II), CHEMBL2146202 | 2.65 µM
cis-Bis[[(trimethylsilyl)methyl]amino]tetrachloroplatinum(IV), CHEMBL2146191 | 13.7 µM
[Bis(aminomethyl)tetramethylenesilane]tetrachloropaltinum(IV), CHEMBL2146189 | 5.25 µM
[Bis(aminomethyl)ethylmethylsilane]tetrachloroplatinum(IV), CHEMBL2146192 | 3.17 µM
[Bis(aminomethyl)dimethylsilane]dichloroplatinum (II), CHEMBL2146201 | 11.9 µM
CISPLATIN, CHEMBL11359 | 0.912 µM
[Bis(aminomethyl)diethylsilane]tetrachloroplatinum(IV), CHEMBL2146203 | 3.37 µM
